Source: PubChem (Broad Institute)
Sampled rows, rich in hits. Any-hit rate of the full collection: about 3.8%.
Wnt bcat act: Wnt/beta-catenin pathway activation | AID 743398 | actives 1.2% (n = 300,000) | activation, % at 9.35 µM | Wnt/beta-catenin reporter cell assay, activator, plate reader; in the data active = activation above about 30%, passing the limit was not always enough; inconclusive = no clear call, values can overlap the other calls
HSF1 activator: increases HSF-1 driven luciferase reporter signal; NIH3T3-HGL HSF-1 luciferase reporter, MG132, 8 h; 100% = twice DMSO control signal; activation, % at 9 µM; actives 1.7% (n = 300,000);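 active = mean replicate activation of at least 50% with a set share of replicates each reaching 50%; inconclusive = only one of those two conditions met; inactive = mean below 50% and too few replicates reaching it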
HSF1 inhib: HSF1 inhibition. NIH3T3-HGL HSE-luciferase, MG132-induced, luminescence 8 h; active compounds read low. activity change, negative = inhibition, % at 7.5 µM (by protocol). actives 0.77% (n = 300,000);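 active = more than half of replicate wells show activity change below -50%, luminescence cut by over half; inconclusive = some wells, but at most half, below -50%; inactive = no replicate well below -50%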;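 also: luciferase reports HSF-1 transcriptional activity via heat shock element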
MITF TRPM1 HTS: increases MITF-driven TRPM1 promoter luciferase signal; SK-MEL-5 TRPM1-promoter luciferase, 24 h; % of positive control, neutral wells = 0; activation, % at 12.5 µM; actives 0.75% (n = 300,000);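 active = mean activation of at least 80% with every replicate also reaching 80%; inconclusive = mean reaches 80% but some replicate falls short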
esBAF inh: SWI/SNF esBAF complex inhibition | actives 2% (n = 350,000) | AID 602393 | reporter increase, % at 12.5 µM | mouse ES cells, Bmi1-luciferase knock-in reporter, 24 h; 100% = twice the neutral-well signal; in the data active = activation above about 40%; inconclusive = no clear call, values can overlap the other calls;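 also: a rise in the Bmi1 reporter signal indicates esBAF inhibition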
Numbers stand for hits; . = inactive; ? = inconclusive; / = no result shown.

SMILES	Wnt bcat act	HSF1 activator	HSF1 inhib	MITF TRPM1 HTS	esBAF inh
O=C(NCC1CCCN1S(=O)(=O)c1cccs1)C(=O)Nc1ccccc1Cl (stereo not drawn)	.	.	.	.	50.7
O=C(Nc1ccc(F)cc1)Nc1csc2ccccc12	.	61	.	/	/
Cc1cc2c3c(c1)C1(C(=O)N3C(C)(C)CC2C)C(C#N)=C(N)Oc2cc(O)ccc21 (stereo not drawn)	/	67	.	.	/
CCCNC(=O)C[C@@H]1CC[C@H]2[C@H](COc3ccc(NC(=O)Nc4cccc(C)c4)cc3C(=O)N2C)O1	/	/	/	/	.
O=c1[nH]c(Nc2ccccc2Cl)cc2ccccc12	.	61	.	.	.
O=C(N/N=C/c1ccc(N2CCOCC2)cc1)c1ccccn1	36	.	.	.	/
CCOC(=O)Nc1ccc2c(C)cc(=O)oc2c1	.	.	.	103	43
CC(C)CC#Cc1cnc2c(c1)C(=O)N([C@@H](C)CO)C[C@@H](C)[C@H](CN(C)Cc1ccccn1)O2	/	/	/	/	.
CC(C)C(=O)Nc1ccc2c(c1)C(=O)N(C)[C@@H]1CC[C@@H](CC(=O)N[C@H](C)c3ccccc3)O[C@@H]1CO2	/	/	/	/	.
O=C(CSc1ncc(-c2ccccc2)n1-c1ccccc1)NCc1ccco1	/	.	.	.	.
C[C@H]1CCCCO[C@@H](CN(C)C(=O)c2ccccc2)[C@@H](C)CN([C@@H](C)CO)C(=O)c2cc(NC(=O)c3ccncc3)ccc2O1	/	/	/	/	.
COCC(=O)N(C)C[C@@H]1Oc2ncc(C#Cc3ccc(F)cc3)cc2C(=O)N([C@H](C)CO)C[C@@H]1C	/	/	/	/	.
CCCCCCC#Cc1ccc2c(c1)COc1c3ccccc3nn1-2	.	.	.	84	.
O=C(NCc1ccc(F)cc1)[C@H]1[C@H](CO)[C@H]2Cn3c(cccc3=O)[C@@H]1N2CC1CCCC1	/	/	/	/	.
CCC(=O)N(C)C[C@@H]1Oc2cc(-c3ccccc3)ccc2S(=O)(=O)N([C@H](C)CO)C[C@H]1C	/	/	/	/	.
c1ccc(-c2cc(-c3ccccc3)on2)cc1	41.5	.	.	.	/
Cc1ccc(Nc2cc(C)nc(-c3ccccc3O)n2)cc1	42	.	.	/	53
COC(=O)C(NNc1ccc(F)cc1)(NC(=O)c1ccccc1)C(F)(F)F (stereo not drawn)	.	/	/	.	/
CC(C)CC#Cc1ccc2c(c1)O[C@H](CN(C)C(=O)c1ccncc1)[C@@H](C)CN([C@H](C)CO)S2(=O)=O	/	/	/	/	.
C[C@@H]1CCCCO[C@@H](CN(C)C(=O)Nc2ccc3c(c2)OCO3)[C@H](C)CN([C@H](C)CO)C(=O)c2cc(NC(=O)Nc3ccccc3)ccc2O1	/	/	/	/	.
C[C@H]1CCCCO[C@@H](CN(C)C(=O)Nc2ccccc2)[C@@H](C)CN([C@@H](C)CO)C(=O)c2cc(NC(=O)NC3CCCCC3)ccc2O1	/	/	/	/	.
COc1ccc(NC(=O)C2C3C=CC(C3)C2C(=O)O)cc1 (stereo not drawn)	.	.	.	.	/
COc1cc(C)ccc1OCc1cc(C(=O)N(Cc2c(C)nn(C)c2C)C2CC2)no1	.	.	.	.	60.7
O=C(c1ccc(-c2ccccc2Cl)o1)N1CCN(S(=O)(=O)c2cccs2)CC1	.	.	.	87	/
O=C(OCC1OC(n2ncc(=O)[nH]c2=O)C(OC(=O)c2ccccc2)C1OC(=O)c1ccccc1)c1ccccc1 (stereo not drawn)	.	.	.	/	.
SMILES	Wnt bcat act	HSF1 activator	HSF1 inhib	MITF TRPM1 HTS	esBAF inh
CC(C)CC#Cc1cnc2c(c1)C(=O)N([C@@H](C)CO)C[C@H](C)[C@@H](CN(C)C(=O)CN1CCOCC1)O2	/	/	/	/	.
Cc1ccc(S(=O)(=O)Nc2cccc3c2O[C@H](CN(C)C(=O)Nc2ccc4c(c2)OCO4)[C@@H](C)CN([C@H](C)CO)C3=O)cc1	/	/	/	/	49
Cc1ccc2[nH]c3c(N4CCc5ccccc5C4)ncnc3c2c1	.	92	.	.	/
O=[N+]([O-])c1ccccc1N/N=C/c1ccc2c(c1)OCO2	53	65	.	.	.
Clc1ccc(-c2csc(N3CCOCC3)n2)cc1	.	53.0	.	.	/
COc1cc(-c2ccc3oc(-c4ccsc4)cc3c2)cc(OC)c1OC	.	.	.	.	.
Nc1ccc(C#Cc2ccccc2)cc1	/	.	.	.	.
Cc1ccc(C(=O)Nc2cccc(-c3ccc(N4CCOCC4)nn3)c2)cc1C	.	.	.	.	/
N=C1C(c2nc3ccccc3s2)=C(O)CN1Cc1ccccc1	/	.	.	.	48
C[C@H]1CN([C@@H](C)CO)C(=O)c2cc(NC(=O)CCC(F)(F)F)ccc2O[C@H]1CN(C)C	/	/	/	/	.
COCC(=O)Nc1ccc2c(c1)C(=O)N(C)[C@H]1CC[C@H](CC(=O)NCC(F)(F)F)O[C@@H]1CO2	/	/	/	/	.
O=C(NCC[C@@H]1CC[C@@H](NC(=O)C2CCCCC2)[C@H](CO)O1)c1cnccn1	/	/	/	/	.
